Assay outcomes as filed in PubChem.
PINK1 expr mod = modulators of PINK1 expression. AID 624263. Potency, µM (top dose mostly 76.6 µM), hits mostly activators. PINK1 immunofluorescence, high-content cytometry, 24 h. 410,000 tested, 0.2% active; active means well fitted activation curve with a large enough effect; inconclusive means small, poorly fitted or top-dose-only effect; cell line not stated here; further: nearly all actives have a fitted effect of over 65% in size
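PINK1 protein level read as immunofluorescence by microplate cytometer in a fixed, stained stable cell line after 24 h exposure to five compound concentrations, with CCCP as control.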
KB-V1 MDR tox = kills drug-selected multidrug resistant KB-V1 cells; 400,000 tested, 3.4% active; Potency, µM (highest dose often 46.1 µM), actives largely listed as cytotoxic; KB-V1 MDR cells viability, CellTiter-Glo, 72 h; further: nearly all actives have a fitted effect of over 60% in size
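In this primary screen, KB-V1 cells overexpressing P-gp are incubated with library compounds (lowest to highest concentration) for 72 h at 37 degrees C before a luminescent ATP viability read.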
KB-3-1 cytotox = kills parental KB-3-1 adenocarcinoma cells; KB-3-1 viability, CellTiter-Glo ATP luminescence, 72 h; Potency, µM (highest dose often 46.1 µM), actives largely listed as cytotoxic; 400,000 tested, 1.4% active; AID 1347075; further: nearly all actives have a fitted effect of over 60% in size
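KB-3-1 parental drug-naive adenocarcinoma cells in DMEM/10% FBS, incubated 72 h at 37 C with pin-transferred compounds across a concentration series. Viability by CellTiter-Glo luminescence; concentration-response curves fitted after normalization.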
MCF10A rereplic = inducers of DNA re-replication in MCF 10A breast cells. MCF 10A DNA re-replication, Hoechst nuclear intensity, 48 h. Potency, µM (titrated, usually from 46.1 µM), usual class: activators. 350,000 tested, 2.9% active; further: nearly all actives have a fitted effect of over 50% in size
SW480 rerep = inducers of DNA re-replication in SW480 colon cancer cells; Potency, µM (highest dose often 46.1 µM), actives largely listed as activators; SW480 DNA re-replication, Hoechst DNA content imaging, 48 h; 340,000 tested, 1.8% active; further: nearly all actives have a fitted effect of over 55% in size
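Image-based read-out: total Hoechst fluorescence of nuclei (405 nm excitation, 500-530 nm emission), with hits raising the fraction of high-intensity nuclei. SW480 colon cells incubated 48 hr with compounds at 37 C.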
PTAP TSG101 blk = blocks PTAP/TSG101 interaction to inhibit HIV-1 budding. Potency, µM (top dose mostly 115 µM), actives largely listed as inhibitors. Fluorescence polarization, FITC-PTAP peptide / Tsg101 binding. 340,000 tested, under 10 active. Q99816; active means well fitted inhibition curve with a large enough effect in the main read-out, with a control signal flat, not every such curve was filed as active; inconclusive means small, poorly fitted or top-dose-only effect, or effect the other way, or a change in a side signal; inactive means no such curve, though single readings can be large or run the other way
Target sequence (Q99816 whole entry, looked up): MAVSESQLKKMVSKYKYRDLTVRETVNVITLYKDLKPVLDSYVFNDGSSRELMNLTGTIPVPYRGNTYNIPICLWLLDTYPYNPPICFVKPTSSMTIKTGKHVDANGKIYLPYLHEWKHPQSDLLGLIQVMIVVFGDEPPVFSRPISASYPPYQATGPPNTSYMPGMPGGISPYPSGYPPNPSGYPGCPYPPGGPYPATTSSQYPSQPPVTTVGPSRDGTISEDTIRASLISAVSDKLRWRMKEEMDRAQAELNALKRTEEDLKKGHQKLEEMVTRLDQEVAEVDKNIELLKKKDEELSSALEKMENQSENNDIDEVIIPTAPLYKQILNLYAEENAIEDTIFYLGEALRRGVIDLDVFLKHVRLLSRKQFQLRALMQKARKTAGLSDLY
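Fluorescence anisotropy tracks displacement of a FITC-tagged PTAP peptide (50 nM) from the Tsg101 binding domain (10 uM), following a 20 min room-temperature incubation at pH 7.5.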
Numbers stand for hits; . = inactive; ? = inconclusive; / = no result shown. The list is not random: actives were taken first. Their share in the collection is about 6.8%. Unless noted, the call rests on the fitted dose curve; in most records, active means well fitted curve in the direction sought with a large enough effect; inconclusive means small, poorly fitted or top-dose-only effect, or another doubt; inactive means no such curve, though single readings can be large; an effect the other way counts as inactive or inconclusive.

SMILES	PINK1 expr mod	KB-V1 MDR tox	KB-3-1 cytotox	MCF10A rereplic	SW480 rerep	PTAP TSG101 blk
Cc1cc(CC(C)CC(C)(C)C)n(O)c(=O)c1 (stereo unspecified)	.	.	.	10.6µM	?	/
CCCCn1c(NS(=O)(=O)c2ccccc2)c(S(=O)(=O)c2ccc(C)cc2)c2nc3ccccc3nc21	?	?	11.6µM	?	13µM	.
CCOC(=O)c1cnc2c(C(F)(F)F)cccc2c1Nc1cccc(C(=O)OC)c1	.	.	.	/	/	/
COc1cccc(/C=N/Nc2cc(N3CCOCC3)ncn2)c1O	.	.	10µM	?	?	.
N#Cc1ccsc1NC(=O)c1cccc([N+](=O)[O-])c1	.	.	.	.	.	.
O=C(O)c1ccccc1N/N=C/C1=C(N2CCOCC2)C(=C\c2ccccc2)/CC1	.	.	.	?	?	?
CCc1ccc(NC(=O)NCCc2c(C)nn(C)c2C)cc1	.	.	.	/	/	/
Cn1c(C(=O)NCCC2=CCCCC2)cc2c(=O)n3ccccc3nc21	.	.	.	.	.	.
Cn1c(=O)[nH]c2cc3ccccc3cc21	.	1.3µM	1.6µM	.	.	.
COc1cccc(Nc2nnc(-c3cc4ccc(O)cc4oc3=O)s2)c1	.	/	/	/	/	/
COc1cc(/C=N/NC(N)=S)ccc1OCC(=O)Nc1ccc(C)c(C)c1	.	.	.	15µM	?	.
CCOc1ccc2c(c1)[N+](C)(C)C(C)(C)C=C2C	.	.	8.2µM	.	.	.
O=C(NCC1(N2CCCCC2)CCCCC1)c1ccc(-n2cc(NC(=O)c3cccnc3)cn2)cc1	.	/	/	/	/	/
Cc1ccc(CNC(=O)C2CCC(CNc3nc(=S)[nH]c4ccccc34)CC2)cc1 (stereo unspecified)	.	.	?	23µM	.	.
CC1CCN(c2oc(-c3cccc4ccccc34)nc2C#N)CC1	/	.	.	10µM	.	.
c1ccc(N/N=C(\Cc2ncc[nH]2)c2ccccc2)cc1	.	?	.	.	.	.
Cc1sc2ncn(CC(=O)NCC(=O)N(C)Cc3ccccc3)c(=O)c2c1C	?	.	.	.	.	.
O=C(OCC12CC3CC(CC(C3)C1)C2)c1ccc(NCc2cc(O)ccc2O)cc1	.	.	?	.	?	.
Cc1cccc2nc(-c3ccccn3)c(Nc3ccccc3)n12	?	6.51µM	.	/	/	/
c1ccc(OCc2nnc3ccc(-c4ccccc4)nn23)cc1	/	.	.	/	/	/
COc1cccc(CNc2nc3ccccc3n2CCN2CCCCC2)c1OC	.	.	.	?	.	.
O=C(Nc1ccc2c(c1)CN(C(=O)Nc1ccc(F)cc1)CC2)c1ccccn1	.	?	?	/	/	/
O=C(Nc1ccc(Cl)cc1C(=O)NCc1cccnc1)c1ccc(Cl)cc1Cl	.	?	20.6µM	?	?	.
CCc1ccc(-c2nc(-c3cc4ccccc4oc3=O)sc2C)cc1	.	.	.	/	/	/
COCC1CCN(C(=O)c2cc(COc3ccc4ncccc4c3)on2)CC1	.	7.3µM	?	.	.	.
SMILES	PINK1 expr mod	KB-V1 MDR tox	KB-3-1 cytotox	MCF10A rereplic	SW480 rerep	PTAP TSG101 blk
COc1cc(/C=N/n2nnnc2Nc2ccccc2)cc(OC)c1OC	.	2.6µM	.	.	.	.
COc1ccc(N2CCN(C(=O)c3ccc(Cn4c(=S)[nH]c5ccc(N6CCOCC6)cc5c4=O)cc3)CC2)cc1	.	?	.	?	.	.
CCc1ccc2nc(NC(=O)c3cc(C)on3)sc2c1	.	8.2µM	7.3µM	6.5µM	6.5µM	.
CCOC(=O)c1cc2c(=O)n3ccccc3nc2n(CCCOC)c1=NC(=O)c1cc2ccccc2o1	.	.	.	/	/	/
Oc1ccc(CCNc2c3ccccc3nc3ccccc23)cc1O	.	.	18.4µM	?	?	.
Cc1cc(N2CCN(C(=O)c3ccco3)CC2)n2nc(-c3cccc(Cl)c3)cc2n1	.	?	?	?	.	.
O=C1OCCN1C(=O)[C@H]1[C@H](c2ccccc2)C(c2cccc(Cl)c2)=NN1c1ccccc1	.	.	.	?	18.4µM	.
CCOc1ccc(NC(=O)C(C)n2c(=O)cc(-c3ccccc3)c3c(C)nn(C)c32)cc1 (stereo unspecified)	.	.	.	/	/	/
COc1cccc(/C=N/NC(=O)C(=O)Nc2ccccc2OC(F)(F)C(F)F)c1O	.	?	9.2µM	?	?	.
Cc1cc(C)c(/C=N/NC(N)=O)c(C)c1/C=N/NC(N)=O	.	?	3.7µM	?	.	.
CCCCCCCCCCCCCCCC[n+]1cccc2ccccc21	.	23µM	?	18µM	?	.
CCOC(=O)C1=C(N)n2c(s/c(=C\c3cccs3)c2=O)=C(C(=O)OCC)C1c1cccs1 (stereo unspecified)	.	13µM	10µM	?	?	.
Cc1cc(C)n(CC(=O)NC2C(=O)N3C(C(=O)O)=C(CSc4nnc(C)s4)CSC23)n1 (stereo unspecified)	.	.	.	0.731µM	.	.
COc1ccc(-c2csc(Cc3nnc(N4CCOCC4)n3-c3ccccc3)n2)cc1OC	.	.	.	.	.	.
Oc1c(Br)cc2oc3c(c2c1CNCc1ccccc1)CCCC3	.	?	.	?	.	.
CC(C)NC(=O)c1sc2ncccc2c1-n1cccc1	.	.	.	/	/	/
Cc1c(Cl)cccc1NC(=O)Nc1cccnc1	.	.	.	.	.	.
CC1Cc2ccccc2N1C(=O)CSc1nnc(Cc2ccccc2)n1CCc1ccccc1 (stereo unspecified)	.	3.3µM	.	?	?	.
COCc1cc(C)nc2sc(C(=O)Nc3cccc(OC)c3)c(N)c12	.	.	.	10.3µM	18.4µM	.
Cc1nc(N)sc1-c1csc(Nc2cccc(O)c2)n1	.	.	.	.	.	.
Cn1cc(-c2cc3n(n2)CCC(=O)N3CCCC(=O)Nc2ccc(F)cc2F)c2ccccc21	.	.	.	/	/	/
Cc1ccc2c(CN(C)Cc3ccccc3)cc(=O)oc2c1	.	.	.	/	/	/
COc1ccc2[nH]c3c(c2c1)CCN1C(=O)C(CC(=O)NCCc2ccccn2)C[C@H](C(=O)N2CCCCC2)[C@@]31CCc1ccccc1 (stereo partly specified)	.	.	.	.	?	.
Cc1ccc(C(=O)N/C(=C/c2cccs2)C(=O)N2CCCCCC2)cc1	.	.	.	.	.	.
COc1ccc(/C=C/C(=O)N(C)C2(C)CCS(=O)(=O)C2)cc1 (stereo unspecified)	.	.	.	.	23µM	.
Cc1ccc(-n2nnnc2SCC(=O)Nc2sccc2C#N)cc1	?	18.4µM	.	.	?	.
